# Screening results: PubChem, National Center for Advancing Translational Sciences (NCATS)
# Vaccinia mCherry: vaccinia inhibition (mCherry reporter) | Vaccinia virus mCherry reporter infection, fluorescence | Potency, µM (doses to about 36.5 µM), without a hit: top-dose activity change, negative = inhibition, actives largely listed as inhibitors | actives 0.63% (n = 310,000); calls by dose curve; tested in A549 cells; further: nearly all actives have a fitted effect of over 35% in size
# MARV entry inh: inhibitors of Marburg virus binding or cell entry; Marburg virus pseudotyped entry inhibition, cell reporter; Potency, µM (highest dose often 37.8 µM), without a hit: at the highest dose activity change, negative = inhibition, actives largely listed as inhibitors; AID 540276; actives 1.8% (n = 300,000); calls by dose curve; tested in HEK293 cells
# LASV entry inh: inhibitors of Lassa virus binding or cell entry; Lassa virus pseudotype entry inhibition, cell reporter; Potency, µM (series often up to 37.9 µM), without a hit: at the top dose activity change, negative = inhibition, hits mostly inhibitors; actives 1.2% (n = 300,000); AID 540256; calls by dose curve; tested in HEK293 cells; further: nearly all actives have a fitted effect of over 50% in size
# HCV inhibitor: HCV inhibition | Huh7.5.1 HCVcc-Cre infection, luciferase reporter, 44 h | Potency, µM (top dose mostly 41.8 µM), inactives show top-dose activity change, negative = inhibition, most hits filed as inhibitors | actives 3.4% (n = 340,000) | AID 651820; active means well fitted inhibition curve with a large enough effect; inconclusive means small, poorly fitted or top-dose-only effect, or another doubt; inactive means no such curve, though single readings can be large or run the other way
#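 Whole-lifecycle infectious HCVcc-Cre system; cells 1,000/well, compound then virus (~0.5 moi) added 4 h after plating, 44 h culture. Luciferase read 15 sec following 15 min substrate incubation, room temp.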
# Vaccinia Venus: vaccinia inhibition (Venus reporter). Vaccinia virus Venus reporter expression, fluorescence. Potency, µM (series often up to 36.5 µM), for the others: at the highest dose activity change, negative = inhibition, hits mostly inhibitors. actives 0.46% (n = 330,000). AID 720580; calls by dose curve; tested in A549 cells; further: nearly all actives have a fitted effect of over 30% in size
# Starred values were filed as active, the others as inactive; i = inactive; ? = inconclusive; / = no result shown; ! = not active in a repeat; [ ] = another dose, or the depositor's remark. A selection: hits, their analogues and other compounds. The true share with any hit is near 4.6%. On the % scale 0 is the no-effect control and ±100 the full control effect; potency means the concentration at half of the fitted maximal effect.
SMILES,Vaccinia mCherry,MARV entry inh,LASV entry inh,HCV inhibitor,Vaccinia Venus
O=C(/C=C/c1ccc(C(F)(F)F)cc1)OC(C(=O)NC1CC1)c1ccccc1 (stereo unspecified),11%,/,/,/,-8%
C=C(C)CCCN1C=C(C(=O)OCC)C(c2ccccc2)NC1=O (stereo unspecified),/,-14%[14.2 µM],?,/,/
N=S(=O)(O)Cc1noc2ccccc12,/,20%,8%,/,/
Cc1ccc(C)c(Cn2c3ccccc3c3cnn(CC(=O)NC(C)CCc4ccccc4)c(=O)c32)c1 (stereo unspecified),-11%[7.34 µM],10%[46.1 µM],1%[46.1 µM],/,-13%[7.34 µM]
CCOC(=O)C1=C(CSc2nc3c(cc2C#N)CN(C)CC3)OC(N)=C(C#N)C1c1ccncc1 (stereo unspecified),-10%,?,?,14%,13%
Cc1ccc(O)c(-c2cc(-c3ccccc3C)[nH]n2)c1,?,?,?,11µM*,?
CCOC(=O)c1ccc(NC(=O)Cn2nc3c4ccccc4n(Cc4cccc(F)c4)cc-3c2=O)cc1,?,/,0%[46.1 µM],/,?
COc1cc(-c2ccc(C)cc2)cc2c1OCCN(C(=O)CCn1ccc(C)n1)C2,-18%,/,/,/,-8%
Nc1ccc(C(=O)OCC(=O)N2c3ccccc3Sc3ccccc32)cc1[N+](=O)[O-],-9%,21µM*,16µM*,?,-20%
Cc1[nH]c2c(ccc3cccnc32)c1C,-11%,0%[14.2 µM],4%,-31%,-16%
Cn1c(Br)nc2c1c(=O)n(Cc1ccccc1)c(=O)n2C,-10%,7%,16%,7%,3%
CCOc1ccc(CNC(=O)c2ccc(Sc3ccc(Cl)cc3)c(NC(C)=O)c2)cc1OC,-11%,?,?,13µM*,-14%
CC1Cc2ccccc2N1c1nc(C2CC2)nc2c1nnn2Cc1ccccc1 (stereo unspecified),/,0%,-8%,4%,-13%
CCCCC(=O)N1CCN(c2nc3ccc(Cl)cc3s2)CC1,-14%,?,-7%[46.1 µM],7.9µM*,-6%
Nc1nonc1C(=O)NCCNCc1cc(Br)ccc1OCc1ccccc1F,/,?,-19%,10µM*,/
Cc1nc2ccccc2cc1OCc1ccccc1,/,-10%,-21%,10µM*,/
COC(=O)C1=C(C)N(Cc2ccccc2)C(=NCc2cc(OC)c(OC)c(OC)c2)NC1c1cccc(F)c1 (stereo unspecified),/,-17%[14.2 µM],?,/,/
OCCN1CCN(Cc2ccc3c(c2)CN(Cc2cccc4ncccc24)CCO3)CC1,-8%,/,/,/,3%
Clc1ccc2c(Cl)cc[n+](CCC3CCCCC3)c2c1,37%,/,/,/,-8%
CC(OC(=O)c1ccccc1OCC(=O)Nc1ccc(Br)cc1)C(=O)NC1CCCC1 (stereo unspecified),i,/,/,/,-7%
c1ccc(CN2CCN(c3nc(NCc4ccco4)c4ccccc4n3)CC2)cc1,?,?,13µM*,?,?
CCOC(=O)c1ccc(NC(=O)C(=O)NCCc2ccc(OC)cc2)cc1,-13%,12%[46.1 µM],22%[46.1 µM],-15%,8%
C=C(C)COc1ccc(-c2nc(N)ncc2-c2ccc(OC)c(OC)c2)c(O)c1,-11%,13µM*,-2%[46.1 µM],?,-27%
COc1ccc(N2CCN(C(=O)Cn3cnc4nc5c(cc4c3=O)CCCC5)CC2)cc1,-13%,/,-10%[46.1 µM],/,16%
CCCn1c(CN2CCCCC2C)nc2c1c(=O)n(C)c(=O)n2C (stereo unspecified),i,/,/,14%,-6%
SMILES,Vaccinia mCherry,MARV entry inh,LASV entry inh,HCV inhibitor,Vaccinia Venus
Oc1ccc(NCc2ccccc2OCc2ccc(Cl)cc2)cc1,2%[7.34 µM],?,-15%[46.1 µM],/,-9%[7.34 µM]
CCCCCn1c(=O)c(C(=O)Nc2cnccn2)c(O)c2ccccc21,-7%,?,?,8.9µM*,5%
CC(=O)c1ccc([C@@H]2C=C[C@H](O)[C@@H](CO)O2)cc1,/,23%[14.2 µM],/,/,/
COc1ccc(O)c(C(=O)CC(=O)c2ccc(F)cc2)c1,-2%,13µM*,10µM*,-8%,-10%
CCOC(=O)[C@]12Cc3cc4c(cc3[C@H]1N(Cc1ccccc1)C(=O)c1ccccc12)OCO4,11µM*!,/,/,?,?
Cc1ccc(O)c(C(=O)CC(=O)c2ccc(Cl)cc2)c1,/,/,/,22µM*,/
COc1ccc(C2C(=O)N(C3CCCCCC3)CC(=O)N2Cc2ccc(C)cc2)cc1OC (stereo unspecified),-1%,/,-26%[46.1 µM],/,-7%
O=C(Nc1ccc(-c2nc3cccnc3s2)cc1)C1CCCO1 (stereo unspecified),i,2.6µM*,?,-15%,-3%
Cn1c2ccccc2c2cc(/C=N/NC(=O)c3cc(O)cc(O)c3)ccc21,i,?,11%[46.1 µM],0%,-14%
COc1ccc(C2NCc3ccc4c(c3-n3cccc32)OCO4)cc1O (stereo unspecified),/,0.63µM*,?,0.56µM*,?
Nc1ccc(/C=C/c2cc(Cl)nc3ccccc23)cc1,-5%,/,/,/,-14%
CN(C)S(=O)(=O)Oc1cccc(C(=O)Nc2ccc(Cl)cc2)c1,/,?,15µM*,10µM*,/
CC(C)(C)c1csc(NC(=O)CCS(=O)(=O)c2ccc(F)cc2)n1,7.1µM*,/,/,/,7.9µM*
Cc1cccc(C(=O)CC(=O)c2cc(Cl)ccc2O)c1,/,-82%,?,?,/
CC1CCN(S(=O)(=O)c2cccc(C(=O)NCC3CCCO3)c2)CC1 (stereo unspecified),-15%,29%[46.1 µM],6.3µM*,11%,-14%
c1ccc2c(c1)[nH]c1c(N3CCC4(CC3)OCCO4)ncnc12,/,?,?,7.1µM*,?
COC(=O)C1=C(c2ccccc2OCc2ccccc2)C[C@@H]2CC[C@H]1N2C(=O)NCc1ccc(F)cc1,0%,/,/,7.1µM*,?
Cc1ccc(S(=O)(=O)C(CNC(=O)C(=O)NCCc2ccccc2)c2cccs2)cc1 (stereo unspecified),-16%,/,?,/,-16%
COCC(=O)Nc1cc(C(=O)N[C@H]2CCCCNC2=O)c2c(c1)nc(-c1ccncc1)n2C,-4%,/,/,/,0%
FC(F)(F)c1ccc(N2CCN(c3cc(-c4ccccc4)nc4ncnn34)CC2)nc1,i,?,?,8.9µM*,-5%
CCCS(=O)(=O)NCc1c(C)ncc2c1CCN(C(=O)/C=C/c1cccc(Cl)c1)C2,-7%,/,/,/,15%
Cc1sc(NC(=O)c2ccco2)c(C(c2cccnc2)N2CCCC2)c1C (stereo unspecified),/,?,-26%,13µM*,/
O=C(c1cscn1)N1CCOc2ccc(CN3CCC(Oc4cccnc4)CC3)cc2C1,-7%,/,/,/,-5%
Cn1cnnc1SCc1ccc(C(=O)N=Nc2c(O)n(Cc3ccc(Cl)cc3)c3ccccc23)cc1,?,?,?,10µM*,?
Nc1c(C(=O)NCc2ccco2)c2nc3ccccc3nc2n1CCN1CCCCC1,-12%,8.2µM*,-2%,?,-20%
SMILES,Vaccinia mCherry,MARV entry inh,LASV entry inh,HCV inhibitor,Vaccinia Venus
C=C(C)C(=O)C=CCCCC=CC(=O)OCC,/,7%[14.2 µM],/,/,/
O=C(C[n+]1cccc(Br)c1)c1ccc(I)cc1,i,/,/,/,-9%
Cc1ccc(CN2CCOc3ccc(CN4CCC(Oc5cccnc5)CC4)cc3C2)o1,-10%,/,/,/,-8%
Cc1ccc(NC(=O)Cn2nc(-c3ccccc3)nc(Cc3ccc(Cl)cc3)c2=O)cc1,-12%,/,21%[46.1 µM],/,-1%
CCN(Cc1ccccc1)c1ccc(/C=N/N=C(N)N)cc1,?,6.5µM*,8.2µM*,?,11µM*
COC(=O)C1=C(c2ccc(F)cc2OCc2ccccc2)C[C@@H]2CC[C@H]1N2C(=O)NC1Cc2ccccc2C1,-14%,/,/,11µM*,?
O=C(CCl)N(c1ccccc1)c1c[nH]c2ccccc12,?,?,?,1.3µM*,?
CCc1c(C)sc(NC(=O)C2CC2c2ccccc2)c1C(N)=O (stereo unspecified),/,3.3µM*,2.9µM*,?,/
